Laboratory results reported in PubChem BioAssay (NCATS).
Records with an inconclusive call do not appear. The source made the active and inactive calls. Unless noted, calls come from the whole dose curve; as a rule, active = well fitted curve in the direction sought with a large enough effect; inconclusive = small, poorly fitted or top-dose-only effect, or another doubt; inactive = no such curve, though single readings can be large; an effect the other way counts as inactive or inconclusive.

How the values were obtained:
[1] = Cell Viability - BJ (AID 421; calls by dose curve;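 note: potency is the fitted concentration of half-maximal effect; cells exposed to compound for 40 hours at 37 °C before readout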); conditions: BJ fibroblast viability, qHTS
Outline: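 Cytotoxicity in human BJ foreskin fibroblasts is scored as loss of cellular ATP after a 40-hour exposure, measured by luciferase luminescence. Controls are DMSO and 100 uM tamoxifen.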

[2] = Cell Viability - Jurkat (AID 426;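 active = dose-dependent loss of cell ATP signal giving a full or clear fitted curve, ranked by lower potency value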;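 note: potency is the fitted concentration of half-maximal effect; cells exposed to compound for 40 hours at 37 °C before ATP read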); conditions: qHTS
Outline: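 Luminescent ATP read-out (CellTiter-Glo, 20 min at room temperature) after 40 hr compound exposure at 37 °C of Jurkat E6-1 cells, 5000/well. Decreased ATP taken as cytotoxicity; AC50 from standard Hill equation.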

[3] = Cell Viability - Hek293 (AID 427;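 active = compounds whose dose-response curve shows a full or clear partial loss of cell viability, called from curve shape rather than a numeric limit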;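 note: potency is the fitted concentration of half-maximal effect; cells exposed to compound for 40 hours at 37 °C before reading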); conditions: qHTS
Outline: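 qHTS, human embryonic kidney (adenovirus-transformed) cells; 40 hr cpd, 37 °C; CellTiter-Glo ATP luminescence. Norm: DMSO = 0, 100 uM tamoxifen = 100% inhibition. Hill-fit AC50.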

[4] = Cell Viability - HepG2 (AID 433; calls by dose curve;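 note: potency is the fitted concentration of half-maximal effect; cells exposed to compound for 40 hours; potency for ATP loss meaning cytotoxicity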); conditions: qHTS
Outline: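 ATP luminescence (CellTiter-Glo) after 40 h compound exposure, 37 °C, HepG2, 1500 cells/well, complete medium. Normalized: DMSO = basal, 100 uM tamoxifen = 100% inhibition. AC50 via standard Hill equation.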

[5] = Cell Viability - MRC5 (AID 434; calls by dose curve;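 note: potency is the fitted concentration of half-maximal effect; cells exposed to compound for 40 hours at 37 °C; potency reflects cytotoxicity seen as loss of intracellular ATP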); conditions: MRC5 lung fibroblast viability, qHTS
Outline: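 ATP luminescence read-out (CellTiter-Glo, 20 min RT) after 40 hr, 37 °C compound exposure of 1500 MRC5 cells/well. Data normalized to DMSO (basal) and 100 uM tamoxifen (100% inhibition); AC50 from standard Hill equation.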

[6] = Cell Viability - SK-N-SH (AID 435; calls by dose curve; note: potency is the fitted concentration of half-maximal effect); conditions: SK-N-SH neuroblastoma cell viability qHTS
Outline: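 CellTiter-Glo ATP luminescence, 20 min RT read; cells pre-plated 5 hr, compound 40 hr at 37 °C, 1500 cells/well, complete medium. Normalized DMSO = 0, 100 uM tamoxifen = 100% inhibition; Hill-fit AC50.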

[7] = Cellular Toxicity (caspase-3) HepG2 (AID 654); conditions: HepG2 caspase-3 activation, luminescence, 0% = DMSO only, 100% = tamoxifen; series mostly up to 92.2 µM;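 note: cells exposed to compound for 16 hours before reading; 0% = DMSO alone and 100% = caspase signal from 100 µM tamoxifen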
Outline: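 Luminescent Caspase-Glo 3/7 readout after 16 hr compound exposure of human hepatocellular carcinoma HepG2 cells at 37 °C; qHTS concentration-response, normalized DMSO = 0%, 100 uM tamoxifen = 100%; AC50 by standard Hill equation.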

[8] = Cellular Toxicity (caspase-3) BJ (AID 658); conditions: BJ fibroblasts, luminescence, normalized: DMSO 0%, staurosporine 100%; series mostly up to 91.7 µM
Outline: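 qHTS, BJ fibroblasts, 1000 cells/well; 5 hr preincubation, 16 hr compound, 37 °C; Caspase-Glo 3/7 reagent, 1 hr RT; luminescence. DMSO = 0%, 10 uM staurosporine = 100%. Hill-equation AC50.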

[9] = Cellular Toxicity (caspase-3) MRC-5 (AID 659); conditions: MRC-5 cells, luminescence, normalized: DMSO 0%, 10 µM staurosporine 100%; series mostly up to 91.7 µM
Outline: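 MRC-5 fibroblasts, 1500/well; 16 h cpd, 37 °C; Caspase-Glo 3/7, 1 h RT; lumi read. Norm: DMSO = 0%, 10 uM staurosporine = 100%. Hill-fit AC50 from qHTS conc-response.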

[10] = Cellular Toxicity (caspase-3) Hek293 (AID 664); conditions: HEK293 caspase-3 activation, DMSO = 0%, 100 µM tamoxifen = 100%; at 92.2 µM (top of the series);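 note: cells exposed to compound for 16 h at 37 °C before readout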
Outline: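 Luminescent Caspase-Glo 3/7 readout (aminoluciferin release) in HEK293 cells after 16 h compound treatment, 37 °C. Normalization: DMSO = basal, 100 uM tamoxifen = 100% stimulation. Concentration-response fitted with standard Hill equation for AC50.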

[11] = Cellular Toxicity (caspase-3) N2a (AID 665); conditions: N2a cells, luminescence, normalized: DMSO 0%, 10 µM staurosporine 100%; series mostly up to 92.2 µM;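 note: compound exposure lasted 16 h at 37 °C before readout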
Outline: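 Luminescent Caspase-Glo 3/7 readout in N2a mouse neuroblastoma cells after 16 h compound exposure at 37 °C. Signal scaled to DMSO (basal) and 10 uM staurosporine (100%). Concentration-response fitted with Hill equation for AC50.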

[12] = Cellular Toxicity (caspase-3) NIH 3T3 (AID 666); conditions: NIH 3T3 caspase-3 activation, apoptosis/toxicity; series mostly up to 92.2 µM;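 note: 0% = DMSO basal and 100% = 100 µM tamoxifen stimulation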
Outline: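 NIH 3T3, 1000 cells/well, 5 hr settle then 16 hr compound at 37°C; Caspase-Glo 3/7, 20 min RT, luminescence. DMSO = basal, 100 uM tamoxifen = 100%. Hill-equation AC50, qHTS.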

[13] = MultiTox-Fluor Cytotoxicity Assay - LYMP1-001 - Dead Cells (AID 946); conditions: LYMP1-001 lymphoblastoid cells, dead-cell protease fluorescence; series mostly up to 92.2 µM
Outline: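 Seed 2500 LYMP1-001 cells/well, incubate 5 hr at 37 C; add compound, 16 hr at 37 C; add MultiTox-Fluor reagent, 60 min RT; read dead-cell fluorescence Ex/Em=485/520. Normalize to DMSO and 15 uM tetraoctylammonium bromide.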

[14] = MultiTox-Fluor Cytotoxicity Assay - LYMP1-002 - Live Cells (AID 955); conditions: LYMP1-002 lymphoblastoid live-cell protease fluorescence viability; series mostly up to 46.1 µM; note: % is set by controls: 0 for no effect and ±100 for the full control effect
Outline: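 LYMP1-002 lymphoblastoid cells; 2500 cells/well; 16 hr compound exposure, 37 C; MultiTox-Fluor reagent 60 min RT; live-cell fluorescence Ex/Em=405/510; qHTS concentration-response, Hill-equation AC50; tetraoctylammonium bromide positive control.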

[15] = MultiTox-Fluor Cytotoxicity Assay - LYMP1-003 - Dead Cells (AID 961); conditions: LYMP1-003 lymphoblastoid cells, dead-cell protease fluorescence; series mostly up to 92.2 µM; note: nearly all actives have a fitted effect of over 70% in size
Outline: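 LYMP1-003 lymphoblastoid, 2500 cells/well, 5 hr settle then 16 hr cpd at 37 C; MultiTox-Fluor reagent 60 min RT; Ex/Em 485/520 dead-cell signal; norm. DMSO = 0%, 15 uM tetraoctylammonium bromide = 100%; Hill AC50.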

[16] = Cell Viability - LYMP2-008 (AID 980); conditions: LYMP2-008 lymphoblastoid cell viability, qHTS; series mostly up to 92.2 µM; note: % is set by controls: 0 for no effect and ±100 for the full control effect; nearly all actives have a fitted effect of over 60% in size
Outline: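 Luminescent ATP read-out (CellTiter-Glo, 30 min RT) after 24 hr compound exposure at 37 C of human lymphoblastoid cells in complete medium. Decrease in ATP taken as cytotoxicity; AC50 derived by standard Hill fit of qHTS concentration-response data.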

[17] = Cell Viability - LYMP1-002 - Assay at 24 hr (AID 993); conditions: LYMP1-002 lymphoblastoid cells viability; series mostly up to 92.2 µM; note: % is set by controls: 0 for no effect and ±100 for the full control effect
Outline: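 CellTiter-Glo luminescence (intracellular ATP) after 24 h compound exposure, 37 C, in LYMP1-002 human lymphoblastoid cells; decreased ATP taken as cytotoxicity. AC50 from standard Hill fit of concentration-response curves.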

[18] = qHTS Assay for Identification of Small Molecule Inducers of Hypoxia Response (AID 2120; active = well fitted curve in the direction sought with a large enough effect in the signal ratio, with a control signal flat, not every such curve was filed as active; the % refers to the signal ratio; note: 0% is about no effect); conditions: hypoxia response reporter cells, beta-lactamase ratio readout; series mostly up to 104 µM
Outline: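 Read-out: CCF4 FRET emission ratio 460nm/530nm (excitation 405nm), converted to %Activity, with AC50 fitted across a compound titration. ME-180 cells carried an HRE-driven beta-lactamase reporter; compound exposure 17 h, 37 degrees C.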

[19] = target: Peroxisome proliferator-activated receptor alpha (Homo sapiens) (UniProt Q07869); assay: qHTS assay for small molecule agonists of the peroxisome proliferator-activated receptor alpha (PPARalpha) signaling pathway (AID 651778); conditions: PathHunter PPARalpha complementation, chemiluminescence, 6 h; stronger effect = higher value; note: % of control where 0% means no effect
Chain of Peroxisome proliferator-activated receptor alpha (Homo sapiens) (Q07869 whole entry, looked up, the tested form may be a part): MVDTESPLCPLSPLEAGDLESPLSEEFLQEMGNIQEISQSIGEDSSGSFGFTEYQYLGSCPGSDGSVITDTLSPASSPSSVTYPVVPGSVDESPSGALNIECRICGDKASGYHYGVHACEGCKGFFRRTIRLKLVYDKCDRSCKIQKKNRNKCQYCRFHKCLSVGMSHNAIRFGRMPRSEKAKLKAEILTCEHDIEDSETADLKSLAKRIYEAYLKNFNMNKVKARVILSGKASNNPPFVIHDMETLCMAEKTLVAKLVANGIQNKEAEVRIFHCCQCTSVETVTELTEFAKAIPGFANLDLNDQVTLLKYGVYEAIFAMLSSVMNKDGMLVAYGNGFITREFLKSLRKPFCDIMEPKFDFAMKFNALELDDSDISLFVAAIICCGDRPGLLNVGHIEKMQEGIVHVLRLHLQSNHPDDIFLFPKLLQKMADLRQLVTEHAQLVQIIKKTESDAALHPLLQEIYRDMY
Outline: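 Enzyme-fragment complementation assay in which ligand-bound PPARalpha translocates and forms an active enzyme that generates chemiluminescence. Cells were plated overnight, exposed to compound for 6 hr at 37 C, and then given detection reagent for 60 min at room temperature.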

[20] = qHTS assay for cell viability of the p53RE-bla HCT-116 cell line (AID 743292); conditions: p53RE-bla HCT-116 viability, ATP luminescence, 16 h; series mostly up to 95 µM; note: % is set by controls: 0 for no effect and ±100 for the full control effect; nearly all actives have a fitted effect of over 55% in size
Outline: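 CellSensor p53RE-bla HCT-116 cells, 4,000/well, preincubated 5 h at 37 C, then exposed to compounds in DMSO for 16 h at 37 C. Viability read as CellTiter-Glo luminescence (intracellular ATP) after 30 min at room temperature.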

Cc1cnc[nH]1
inactive: Potency [1] > 92 µM | Potency [2] > 92 µM | Potency [3] > 92 µM | Potency [4] > 92 µM | Potency [5] > 92 µM | Potency [6] > 92 µM | outcome [7] | outcome [8] | outcome [9] | caspase-3 activation [10] -0.172% | outcome [11] | Potency [12] | outcome [13] | outcome [14] | Potency [15] | Potency [16] | Potency [17] | Potency [18] | max response [19] -0.863% | Potency [20]

CCOC(=O)C1OC1(C)c1ccccc1 (stereo not given)
inactive: Potency [1] > 92 µM | Potency [2] > 92 µM | Potency [3] > 92 µM | Potency [4] > 92 µM | Potency [5] > 92 µM | Potency [6] > 92 µM | outcome [7] | outcome [8] | outcome [9] | caspase-3 activation [10] 1.59% | outcome [11] | Potency [12] | outcome [13] | outcome [14] | Potency [15] | Potency [16] | Potency [17] | Potency [18] | max response [19] 4.47% | Potency [20]

NNC(N)=S
inactive: Potency [1] > 92 µM | Potency [2] > 92 µM | Potency [3] > 92 µM | Potency [4] > 92 µM | Potency [5] > 92 µM | Potency [6] > 92 µM | outcome [7] | outcome [8] | outcome [9] | caspase-3 activation [10] 0.435% | outcome [11] | Potency [12] | outcome [13] | outcome [14] | Potency [15] | Potency [16] | Potency [17] | Potency [18] | max response [19] -1.77% | Potency [20]

Cc1cc(Cl)ccc1O
inactive: Potency [1] > 92 µM | Potency [2] > 92 µM | Potency [3] > 92 µM | Potency [4] > 92 µM | Potency [5] > 92 µM | Potency [6] > 92 µM | outcome [7] | outcome [8] | outcome [9] | caspase-3 activation [10] 0.112% | outcome [11] | Potency [12] | outcome [13] | outcome [14] | Potency [15] | Potency [16] | Potency [17] | Potency [18] | max response [19] -3.66% | Potency [20]

O=S(=O)(O)F
inactive: Potency [1] > 92 µM | Potency [2] > 92 µM | Potency [3] > 92 µM | Potency [4] > 92 µM | Potency [5] > 92 µM | Potency [6] > 92 µM | outcome [7] | outcome [8] | outcome [9] | caspase-3 activation [10] 4.29% | outcome [11] | Potency [12] | outcome [13] | outcome [14] | Potency [15] | Potency [16] | Potency [17] | Potency [18] | max response [19] -0.405% | Potency [20]

N#CCc1ccccc1
inactive: Potency [1] > 92 µM | Potency [2] > 92 µM | Potency [3] > 92 µM | Potency [4] > 92 µM | Potency [5] > 92 µM | Potency [6] > 92 µM | outcome [7] | outcome [8] | outcome [9] | caspase-3 activation [10] -1.14% | outcome [11] | Potency [12] | outcome [13] | outcome [14] | Potency [15] | Potency [16] | Potency [17] | Potency [18] | max response [19] 0.0396% | Potency [20]

COc1ccccc1N
inactive: Potency [1] > 92 µM | Potency [2] > 92 µM | Potency [3] > 92 µM | Potency [4] > 92 µM | Potency [5] > 92 µM | Potency [6] > 92 µM | outcome [7] | outcome [8] | outcome [9] | caspase-3 activation [10] 1.4% | outcome [11] | Potency [12] | outcome [13] | outcome [14] | Potency [15] | Potency [16] | Potency [17] | Potency [18] | max response [19] -0.908% | Potency [20]

Cc1ccccc1[N+](=O)[O-]
inactive: Potency [1] > 92 µM | Potency [2] > 92 µM | Potency [3] > 92 µM | Potency [4] > 92 µM | Potency [5] > 92 µM | Potency [6] > 92 µM | outcome [7] | outcome [8] | outcome [9] | caspase-3 activation [10] -0.618% | outcome [11] | Potency [12] | outcome [13] | outcome [14] | Potency [15] | Potency [16] | Potency [17] | Potency [18] | max response [19] 2.03% | Potency [20]

O=NN1CCCCC1
inactive: Potency [1] > 92 µM | Potency [2] > 92 µM | Potency [3] > 92 µM | Potency [4] > 92 µM | Potency [5] > 92 µM | Potency [6] > 92 µM | outcome [7] | outcome [8] | outcome [9] | caspase-3 activation [10] -0.0969% | outcome [11] | Potency [12] | outcome [13] | outcome [14] | Potency [15] | Potency [16] | Potency [17] | Potency [18] | max response [19] -3.04% | Potency [20]

CCNCC
inactive: Potency [1] > 92 µM | Potency [2] > 92 µM | Potency [3] > 92 µM | Potency [4] > 92 µM | Potency [5] > 92 µM | Potency [6] > 92 µM | outcome [7] | outcome [8] | outcome [9] | caspase-3 activation [10] 1.2% | outcome [11] | Potency [12] | outcome [13] | outcome [14] | Potency [15] | Potency [16] | Potency [17] | Potency [18] | max response [19] 7.15% | Potency [20]

C=CC(=O)OC
inactive: Potency [1] > 92 µM | Potency [2] > 92 µM | Potency [3] > 92 µM | Potency [4] > 92 µM | Potency [5] > 92 µM | Potency [6] > 92 µM | outcome [7] | outcome [8] | outcome [9] | caspase-3 activation [10] 2% | outcome [11] | Potency [12] | outcome [13] | outcome [14] | Potency [15] | Potency [16] | Potency [17] | Potency [18] | max response [19] -1.74% | Potency [20]
